Experimental data as given in PubChem BioAssay AID540333 (Southern Research Specialized Biocontainment Screening …, 2011).
Hit rate of the full screen: of about 10,000 compounds, about 320 (3.2%) were called active. This is one part of a sample in which actives are shown more often than they occur. Values without a mark were called inactive. No stated cut-off is given here; in the data, active means CPE inhibition mostly above about 9.1% (no sharp cut-off); inactive means mostly below about 7.2%.

Assay: antivirals protecting cells from dengue CPE – CPE readout, HTS (AID 540333)
Settings: Dengue virus CPE inhibition in host cells, at 20 µM; stronger effect = higher value

Structure (SMILES) | CPE inhibition
COC(=O)c1ccc(CNC(=O)COC(=O)C2CCC(C(C)(C)C)CC2)cc1 (stereo not given) | 0.91%
Cc1ccc(OCC(=O)NCC(=O)Nc2ccc(F)c(F)c2F)c([N+](=O)[O-])n1 | 0.32%
CCn1cc(/C=C/C(=O)Nc2ccn(Cc3c(F)c(F)cc(F)c3F)n2)cn1 | inactive
O=C1C2C(c3ccccc3)=NN(c3ccccc3)C2C(=O)N1c1ccccc1 (stereo not given) | inactive
Cn1cnc(C(=O)N2CCN(C(=O)OC(C)(C)C)CC2)c1C(=O)N1CCN(C(=O)OC(C)(C)C)CC1 | 1.25%
COc1ccccc1NS(=O)(=O)c1cccc(C(=O)N/N=C/c2ccc3c(c2)OCCO3)c1 | inactive
O=C(Oc1ccccc1C(=O)Nc1ccccc1)c1ccccc1Br | 1.84%
Cc1cc(C(=O)NCC(=O)OCC(=O)N(C2CCCCC2)C2CCCCC2)ccc1[N+](=O)[O-] | inactive
CCCn1c(SCC(=O)N2N=C3/C(=C/c4ccc(OC)cc4)CCCC3C2c2ccc(OC)cc2)n[nH]c1=O (stereo not given) | 10.2% (active)
CCn1cc([N+](=O)[O-])nc1C | 0.275%
Cc1ccc(C)c2[nH]c(=O)c(C(c3nnnn3C(C)(C)C)N3CC=C(c4ccc(F)cc4)CC3)cc12 (stereo not given) | 26.9% (active)
Cc1cccc(Nc2nnc(SCC(=O)NC3CCCc4ccccc43)s2)c1C (stereo not given) | 14.5% (active)
C=CCn1c(C)cc(C(=O)COC(=O)[C@@H](NC(=O)c2ccccc2Cl)C(C)C)c1C | inactive
NS(=O)(=O)c1ccc(NC(=O)COC(=O)C2(c3ccc(F)cc3)CCCC2)cc1 | 0.475%
COC(=O)c1c(NC(=O)CN2CCC3(O)CCCCC3C2c2ccccc2OC)sc(C)c1C (stereo not given) | 2.39%
O=C(COC(=O)c1ccccc1Nc1ccccc1)Nc1ccccc1 | 1.4%
CN(c1cccc(NC(=O)CN(c2cccc(Cl)c2)S(=O)(=O)c2ccccc2)c1)S(C)(=O)=O | 3.62%
O=C(NCc1ccccc1)C1=C[C@@H](C2CCCCC2)C[C@@H](OCCCCO)O1 | 2.12%
Cc1ccc(NC(=O)CNc2ccc(Cl)c(Cl)c2)cc1S(=O)(=O)N(C)C | 20.7% (active)
O=C1CN(C(=O)CSc2nnc(Nc3ccccc3)s2)c2ccccc2N1 | inactive
O=S(=O)(c1ccc(F)cc1)N1CCN(C(=S)NCc2ccco2)CC1 | 0.8%
Cc1ccc(NC(=O)c2ccc(OC(F)F)cc2)cc1S(=O)(=O)N(C)C | inactive
C/C(=N\Nc1ncc(Cl)cc1Cl)c1ccc(S(=O)(=O)NCc2ccco2)cc1 | inactive

Structure (SMILES) | CPE inhibition
COc1ccc(NC(=S)Nc2ccc(OCc3ccccc3)cc2)c(OC)c1 | 5.78%
CCO[C@@H]1OC(C(=O)O)=C[C@H](c2cn(C(C)=O)c3ccccc23)[C@H]1CCCO | inactive
Cc1cccc(-n2c(Cc3ccccc3)nnc2SCc2ccc([N+](=O)[O-])cc2)c1 | 14.3% (active)
CCCCN(C)C(=S)Nc1ccc(Oc2ccccc2)cc1 | 3.21%
CC(=O)Nc1ccc(Sc2ncnc3scc(-c4ccccc4)c23)cc1 | 2.31%
Fc1ccc2nc(Nc3nc4cc5c(cc4s3)OCCO5)sc2c1 | 9.35% (active)
COc1ccc(C2=NN(C(=O)/C=C/c3ccccc3)C(c3ccccc3)C2)c(OC(C)=O)c1 (stereo not given) | 8.13%
Cc1c(N=C2NC(=O)/C(=C/c3ccc(O)cc3)S2)c(=O)n(-c2ccccc2)n1C | 0.27%
O=C(O)CCCCCN1C(=O)/C(=C\c2ccncc2)SC1=S | 14.8% (active)
O=C(Oc1ccccc1N1C(=O)C2CC=CCC2C1=O)c1ccc(Br)cc1 (stereo not given) | 0.075%
CCN1C(=O)S/C(=C/c2ccc(Sc3nc4ccccc4[nH]3)o2)C1=O | 7.23%
CCOC(=O)c1c(NC(=O)CN2C(=O)NC3(CCCCC3)C2=O)sc(C)c1-c1ccc(C)cc1 | 9.96%
NNc1nc(-c2ccccc2)nc2sc3c(c12)CCCC3 | inactive
Cc1ccc(S(=O)(=O)Nc2ccc(-c3nnc(SCc4ccccc4Cl)o3)cc2)cc1 | 17.2% (active)
CCOc1cc(C2Nc3ccccc3C(=O)N2c2ccccc2)c(Br)cc1OCC(=O)O (stereo not given) | inactive
CN(C)c1ccc(N=Nc2ccccc2C(=O)OCC(=O)NCC2CCCCC2)cc1 | 0.995%
Cn1c(SCC(=O)N2c3ccccc3Sc3ccccc32)nc2ccccc21 | 10.5%
O=C(NC(=S)Nc1nc2c(s1)CCCC2)c1ccccc1 | 0.705%
Cc1ccc(C(=O)CCC(=O)Nc2ccc(Cl)c(S(=O)(=O)Nc3cccc(Cl)c3)c2)cc1 | 4.45%
Cc1ccc(Cn2c(SCC(=O)N3CC(=O)Nc4ccccc43)nc3ccccc3c2=O)cc1 | 22.3% (active)
O=C(CCc1ccccc1)NCCSCc1c(F)cccc1Cl | inactive
O=c1c2ccccc2cnn1Cc1n[nH]c(=S)n1-c1ccccc1 | 0.01%
